Results on 26 molecules are retold here after the supplement of paper PMC10037445.

The structures appear in SMILES notation. In all, about 2,900 compounds were measured (“NF-kB SEAP reporter activity, fold change vs agonist alone”: median about 0.99, highest 2% from about 2.6 on). Many of the other results were omitted from the sample, so the highest values are more common in it than they were.

In assay [1] the test system is RAW-Dual. Put plainly: NF-kB SEAP reporter activity, fold change vs agonist alone; higher = enhanced NF-kB activity. The method, boiled down:
(§1)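 RAW-Dual macrophages (50,000 cells/well in DMEM, 384-well plates) received 50 nL of library stock by pin tool, then a PRR agonist 1 h later, and were kept at 37 °C, 5% CO2. After 20 hours, supernatant was read for IRF by QuantiLuc luminescence and for NF-κB by QuantiBlue absorbance at 620 nm. Reporter activity is fold change over agonist-alone wells. Cytotoxic wells had IncuCyte confluency below 70% of agonist controls in both mask sets.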

Assay [2] concerns RAW-Dual. The assay is described as follows: NF-kB SEAP reporter activity, fold change vs agonist alone; cytotoxicity flag (confluency mask): not cytotoxic; higher = enhanced NF-kB activity. The gist of the method: as §1
For assay [3], the system named is RAW-Dual. The assay is described as follows: NF-kB SEAP reporter activity, fold change vs agonist alone; cytotoxicity flag (confluency mask): cytotoxic (confluency <70% of control); higher = enhanced NF-kB activity. The gist of the method: as §1
Where [4] appears, read: library stock concentration (final ~1000-fold dilution): 10 mM, cytotoxicity flag (confluency mask): not cytotoxic, agonist: Imiquimod (TLR7) […].
The mark [5] stands for this setting: library stock concentration (final ~1000-fold dilution): 10 mM, cytotoxicity flag (confluency mask): not cytotoxic, agonist: MPLA (TLR4) […].
Where [6] appears, read: agonist: ODN 1826 (TLR9) 0.5 ug/mL.
Setting [7] is: agonist: Pam2CSK4 (TLR2/6) 0.1 ug/mL.
[8] abbreviates: agonist: Pam3CSK4 (TLR2/1) 0.1 ug/mL.

On to `COc1ccc(C(=C2C(=O)Nc3ccccc32)c2ccc(OC)cc2)cc1`, for which the “NF-kB SEAP reporter activity” value in the assay with RAW-Dual [1] (setting [4]) amounted to 0.748; in the assay on RAW-Dual [1] (setting [5]) it was 0.978.
Take `Cc1c[nH]c(C=C2C(=O)Nc3ccccc32)c1CCC(=O)O` (library stock concentration (final ~1000-fold dilution): 10 mM): the “NF-kB SEAP reporter activity” value in the assay on RAW-Dual [2] (agonist: LPS (TLR4) 0.1 ug/mL) was determined as 0.665; in the assay with RAW-Dual [2] (setting [6]) it was 0.926; with RAW-Dual [2] (setting [7]), 0.983; in the assay on RAW-Dual [2] (setting [8]), 0.647.
Consider `Cc1c[nH]c(C=C2C(=O)Nc3ccccc32)c1CCC(=O)O`, for which the “NF-kB SEAP reporter activity” value in the assay with RAW-Dual [1] (setting [4]) came to 0.662; in the assay with RAW-Dual [1] (setting [5]), 0.848.
On to `COc1ccc(C(=C2C(=O)Nc3ccccc32)c2ccc(OC)cc2)cc1` (library stock concentration (final ~1000-fold dilution): 10 mM), for which the “NF-kB SEAP reporter activity” value in the assay with RAW-Dual [2] (agonist: LPS (TLR4) 0.1 ug/mL) was determined as 1.04; in the assay with RAW-Dual [2] (setting [6]), 0.585; with RAW-Dual [2] (setting [7]), 0.692; in the assay on RAW-Dual [2] (setting [8]) it was 0.323.
Turning to `NC(N)=NCCCC(N)C(=O)NC(CCCN=C(N)N)C(=O)N1CCCC1C(=O)N1CC(O)CC1C(=O)NCC(=O)NC(Cc1cccs1)C(=O)NC(CO)C(=O)N1Cc2ccccc2CC1C(=O)N1C(C(=O)NC(CCCN=C(N)N)C(=O)O)CC2CCCCC21` (stereo not drawn), the “NF-kB SEAP reporter activity” value with RAW-Dual [1] (library stock concentration (final ~1000-fold dilution): 2 mM water, cytotoxicity flag (confluency mask): not cytotoxic, agonist: Imiquimod (TLR7) […]) is 0.945; in the assay on RAW-Dual [1] (library stock concentration (final ~1000-fold dilution): 2 mM water, cytotoxicity flag (confluency mask): not cytotoxic, agonist: MPLA (TLR4) […]), 1.05.
Regarding `NC(N)=NCCCC(N)C(=O)NC(CCCN=C(N)N)C(=O)N1CCCC1C(=O)N1CC(O)CC1C(=O)NCC(=O)NC(Cc1cccs1)C(=O)NC(CO)C(=O)N1Cc2ccccc2CC1C(=O)N1C(C(=O)NC(CCCN=C(N)N)C(=O)O)CC2CCCCC21` (stereo not drawn) (library stock concentration (final ~1000-fold dilution): 2 mM water), the “NF-kB SEAP reporter activity” value in the assay on RAW-Dual [2] (agonist: LPS (TLR4) 0.1 ug/mL) came out at 0.985; in the assay on RAW-Dual [2] (setting [6]), 1.06; in the assay on RAW-Dual [2] (setting [7]), 1.1; with RAW-Dual [2] (setting [8]), 0.962.
The like results for `CC12CC(O)C3CC1(O[C@@H]1O[C@H](CO)[C@@H](O)[C@H](O)[C@H]1O)C3(COC(=O)c1ccccc1)C(=O)O2` (stereo partly drawn) (library stock concentration (final ~1000-fold dilution): 10 mM) were, in that order, 1.24, 1.12, 1.1 and 1.06.
`CC12CC(O)C3CC1(O[C@@H]1O[C@H](CO)[C@@H](O)[C@H](O)[C@H]1O)C3(COC(=O)c1ccccc1)C(=O)O2` (stereo partly drawn): the “NF-kB SEAP reporter activity” value in the assay with RAW-Dual [1] (setting [4]) and with RAW-Dual [1] (setting [5]) was 1.03 in each case.
For `CNCCCC1c2ccccc2C=Cc2ccccc21.Cl` (library stock concentration (final ~1000-fold dilution): 10 mM), the “NF-kB SEAP reporter activity” value in the assay with RAW-Dual [3] (agonist: LPS (TLR4) 0.1 ug/mL) is 0.947; in the assay with RAW-Dual [3] (setting [6]), 0.644; in the assay with RAW-Dual [3] (setting [7]), 0.63; in the assay with RAW-Dual [3] (setting [8]), 0.687.
On to `CNCCCC1c2ccccc2C=Cc2ccccc21.Cl`, for which the “NF-kB SEAP reporter activity” value in the assay with RAW-Dual [1] (library stock concentration (final ~1000-fold dilution): 10 mM, cytotoxicity flag (confluency mask): cytotoxic (confluency <70% of control), agonist: Imiquimod (TLR7) […]) was determined as 1.28; with RAW-Dual [1] (library stock concentration (final ~1000-fold dilution): 10 mM, cytotoxicity flag (confluency mask): cytotoxic (confluency <70% of control), agonist: MPLA (TLR4) […]) it was 1.62.
In the case of `O=C(CCNNC(=O)c1ccncc1)NCc1ccccc1` (library stock concentration (final ~1000-fold dilution): 10 mM), the “NF-kB SEAP reporter activity” value with RAW-Dual [2] (agonist: LPS (TLR4) 0.1 ug/mL) is 0.997; in the assay with RAW-Dual [2] (setting [6]) it was 1.03; in the assay on RAW-Dual [2] (setting [7]), 0.962; with RAW-Dual [2] (setting [8]) it was 0.955.
The like results for `CCCCNc1ccc(C(=O)OCCN(C)C)cc1.Cl` (library stock concentration (final ~1000-fold dilution): 10 mM) were, in that order, 1.38, 0.759, 1.13 and 1.17.
As to `CCCCNc1ccc(C(=O)OCCN(C)C)cc1.Cl`, the “NF-kB SEAP reporter activity” value with RAW-Dual [1] (setting [4]) was 0.843; in the assay with RAW-Dual [1] (setting [5]), 1.04.
The like results for `CCCCNNC(=O)c1ccc(Br)cc1` were, in that order, 1.95 and 2.28.
Consider `CCCCNNC(=O)c1ccc(Br)cc1` (library stock concentration (final ~1000-fold dilution): 10 mM), for which the “NF-kB SEAP reporter activity” value is 3.15 in the assay with RAW-Dual [2] (agonist: LPS (TLR4) 0.1 ug/mL), 2.18 in the assay with RAW-Dual [2] (setting [6]), 0.64 with RAW-Dual [2] (setting [7]) and 0.656 in the assay on RAW-Dual [2] (setting [8]).
With `O=C(CCNNC(=O)c1ccncc1)NCc1ccccc1`, the “NF-kB SEAP reporter activity” value in the assay on RAW-Dual [1] (setting [4]) stood at 0.939; with RAW-Dual [1] (setting [5]) it was 1.
Regarding `CS(=O)(=O)n1cc2c(n1)CN(C1COC(c3cc(F)ccc3F)C(N)C1)C2` (stereo not drawn) (library stock concentration (final ~1000-fold dilution): 10 mM), the “NF-kB SEAP reporter activity” value came out at 1.1 in the assay on RAW-Dual [2] (agonist: LPS (TLR4) 0.1 ug/mL), 0.91 in the assay with RAW-Dual [2] (setting [6]), 1 in the assay with RAW-Dual [2] (setting [7]) and 0.974 with RAW-Dual [2] (setting [8]).
For the molecule `CS(=O)(=O)n1cc2c(n1)CN(C1COC(c3cc(F)ccc3F)C(N)C1)C2` (stereo not drawn), the “NF-kB SEAP reporter activity” value in the assay on RAW-Dual [1] (setting [4]) amounted to 0.931; with RAW-Dual [1] (setting [5]) it was 1.03.
The like results for `O=C(NCCN1CCOCC1)c1ccc(Cl)cc1` were, in that order, 1.74 and 1.82.
On to `Cc1ccc(-n2nc(C(C)(C)C)cc2NC(=O)Nc2ccc(OCCN3CCOCC3)c3ccccc23)cc1`, for which the “NF-kB SEAP reporter activity” value in the assay on RAW-Dual [1] (setting [4]) was found to be 0.455; with RAW-Dual [1] (setting [5]) it was 0.804.
The like results for `O=C(Cc1ccc(-c2ccc(OCCN3CCOCC3)cc2)cn1)NCc1ccccc1` were, in that order, 2.63 and 2.26.
As to `Cc1ccc(-n2nc(C(C)(C)C)cc2NC(=O)Nc2ccc(OCCN3CCOCC3)c3ccccc23)cc1` (library stock concentration (final ~1000-fold dilution): 10 mM), the “NF-kB SEAP reporter activity” value in the assay on RAW-Dual [2] (agonist: LPS (TLR4) 0.1 ug/mL) turned out to be 0.477; in the assay on RAW-Dual [2] (setting [6]), 0.449; in the assay with RAW-Dual [2] (setting [7]), 0.129; with RAW-Dual [2] (setting [8]) it was 0.226.
With `O=C(Cc1ccc(-c2ccc(OCCN3CCOCC3)cc2)cn1)NCc1ccccc1` (library stock concentration (final ~1000-fold dilution): 10 mM), the “NF-kB SEAP reporter activity” value in the assay on RAW-Dual [2] (agonist: LPS (TLR4) 0.1 ug/mL) turned out to be 4.55; in the assay on RAW-Dual [2] (setting [6]), 3.36; in the assay with RAW-Dual [2] (setting [7]), 2; in the assay on RAW-Dual [2] (setting [8]), 2.39.
The like results for `O=C(NCCN1CCOCC1)c1ccc(Cl)cc1` (library stock concentration (final ~1000-fold dilution): 10 mM) were, in that order, 1.32, 1.86, 1.18 and 1.17.
The like results for `C=CC(=O)N1CC(Nc2ncnc3[nH]ccc23)CCC1C` (stereo not drawn) (library stock concentration (final ~1000-fold dilution): 10 mM) were, in that order, 0.655, 0.682, 0.56 and 0.738.
Consider `C=CC(=O)N1CC(Nc2ncnc3[nH]ccc23)CCC1C` (stereo not drawn), for which the “NF-kB SEAP reporter activity” value in the assay on RAW-Dual [1] (setting [4]) amounted to 0.572; in the assay with RAW-Dual [1] (setting [5]), 0.785.
